The results in this text go back to PubChem BioAssay (NCATS).

Where “and” joins values, the source holds several entries; their conditions need not be identical. Equal values may be shown once. Inconclusive results are not listed. A call without a number means that no potency is given here. Calls of active or inactive are those of the source. The call rests on the fitted dose curve; in most records, active means well fitted cell-killing curve with a large enough effect; inconclusive means small, poorly fitted or top-dose-only effect, or effect the other way; inactive means no such curve, though single readings can be large or run the other way.
Potency means the concentration at half of the fitted maximal effect.

The nature of the assay: Viability qHTS for spleen associated tyrosine kinase inhibitor (SYKi) drug resistant MV4-11 cells (AID 1963824). Further: nearly all actives have a fitted effect of over 35% in size. The settings on record: SYKi-resistant MV4-11 viability, CellTiter-Glo, 72 h; series mostly up to 45 µM. Summed up:
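CellTiter-Glo luminescence, read 10 min after reagent addition, reports viability after a 72 hr compound exposure. Cells are an MV4-11 line made resistant to SYK inhibition, seeded at 500 per well onto compound-containing plates.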
(Quantitative high-throughput screening tests each substance at several concentrations.)
On to `Cc1cccc(C)c1NC1=NCCCS1`, for which the Potency entry is “inactive”.

Turning to `C=C(C)[C@@H]1CCC(C)=C[C@H]1c1c(O)cc(CCCCC)cc1O`, the Potency was 16.6 µM (active).

With `Nc1ccc(Cl)cc1`, the Potency result is “inactive”.

On to `COc1cc(C[C@@H](C)N)c(OC)cc1C`, for which the Potency entry is “inactive”.

With `CCCCCCCCCCCC[N+](C)(C)CCOc1ccccc1`, the Potency was 2.66 µM (active).

For `CCN(CC)CCOC(=O)C(C)(c1ccccc1)c1ccccc1`, the Potency entry was “inactive”.

In the case of `CC(C)=CC1C(C(=O)OCN2C(=O)C3=C(CCCC3)C2=O)C1(C)C` (stereo not given), the Potency entry is “inactive”.

`CC1(C)CC(O)CC(C)(C)N1O`: the Potency result was “inactive”.

`CN(C)c1cc2c(cc1Sc1nc3c(N)nccc3n1CCNCC(C)(C)C)OCO2`: the Potency is 184 nM (active) and 235 nM (active).

With `CC(C)(O)/C=C\C(=O)[C@](C)(O)[C@H]1[C@H](O)C[C@]2(C)[C@@H]3CC=C4[C@@H](C=C(O)C(=O)C4(C)C)[C@]3(C)C(=O)C[C@@]12C`, the Potency was 0.0468 µM (active).
